SW480 rerep – induces DNA re-replication in SW480 colon adenocarcinoma cells. SW480 DNA re-replication, Hoechst DNA content imaging, 48 h. Potency, µM (titrated, usually from 46.1 µM), for inactives: at the highest dose re-replication activation, most hits filed as activators. 1.8% of 340,000 active. AID 624297; further: % of control where 0% means no effect; nearly all actives have a fitted effect of over 55% in size
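Cells (250 per well) received 23 nL compound or DMSO by pin tool and were kept 48 hr at 37 C, 5% CO2. Nuclei were then stained with Hoechst for 40 min and scanned for DNA content.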
KB-V1 cytotox – kills drug-selected multidrug resistant KB-V1 cells; KB-V1 MDR cells viability, CellTiter-Glo, 72 h; Potency, µM (highest dose often 46.1 µM), actives largely listed as cytotoxic; 3.4% of 400,000 active; AID 1347076; further: on the % scale 0 is the no-effect control and ±100 the full control effect; nearly all actives have a fitted effect of over 60% in size
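Luminescent ATP read-out (CellTiter-Glo, 10 min) measures survival of drug-selected KB-V1 MDR cells after 72 h, 37 degrees C compound exposure. Medium: phenol-red-free DMEM, 10% FBS. Values from fitted concentration-response curves.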
KB-3-1 cytotox – KB-3-1 parental cell cytotoxicity. 1.4% of 400,000 active. KB-3-1 viability, CellTiter-Glo ATP luminescence, 72 h. Potency, µM (titrated, usually from 46.1 µM), usual class: cytotoxic; further: on the % scale 0 is the no-effect control and ±100 the full control effect; nearly all actives have a fitted effect of over 60% in size
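Viability of parental KB-3-1 cells, measured by CellTiter-Glo luminescence, followed a 72 h incubation at 37 °C with pinned compounds in phenol-red-free DMEM containing 10% FBS.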
HT1080NT lethal – kills 2HG-producing HT-1080-NT fibrosarcoma cells; HT-1080-NT fibrosarcoma viability, CellTiter-Glo ATP luminescence, 48 h; 1.6% of 360,000 active; Potency, µM (series often up to 46.1 µM), for the others: at the top dose activity, negative = less viability, actives largely listed as cytotoxic; AID 686970;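 further: NT is the 2HG producing partner of a matched IDH1 knockdown line; 0% = DMSO-treated cells and -100% = media-only wells without cells; nearly all actives have a fitted effect of over 55% in size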
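Luminescent CellTiter-Glo readout after 48 hours of compound exposure at 37 degrees C defined viability of HT-1080-NT cells. Activity was normalized to DMSO wells and cell-free media wells; concentration-response curves were fitted and assigned curve classes.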
HT1080 IDH1KD tx – HT-1080 IDH1 knockdown cell toxicity (counter line) | 2% of 360,000 active | Potency, µM (highest dose often 46.1 µM), for inactives: top-dose activity, negative = toxicity, usual class: cytotoxic | HT-1080 IDH1 knockdown viability, ATP luminescence, 48 h | AID 686971;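 further: 0% = DMSO wells and -100% = cell-free medium wells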
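Using the IDH1-knockdown HT-1080 line run in the same batch and compound series as the NT line, viability after 48 h at 37 °C was determined by CellTiter-Glo luminescence and expressed as % activity.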
MCF10A rereplic – inducers of DNA re-replication in MCF 10A breast cells; 2.9% of 350,000 active; Potency, µM (highest dose often 46.1 µM), for inactives: top-dose activity, positive = re-replication, actives largely listed as activators; AID 624296; MCF 10A DNA re-replication, Hoechst nuclear intensity, 48 h; further: % of control where 0% means no effect; nearly all actives have a fitted effect of over 50% in size
The depositor's hits bear a star; i = inactive; ? = inconclusive; / = no result shown; [ ] = remark or other dose. Hits are enriched below; roughly 8% of the tested compounds scored in any of these assays. The call rests on the fitted dose curve; in most records, active means well fitted curve in the direction sought with a large enough effect; inconclusive means small, poorly fitted or top-dose-only effect, or another doubt; inactive means no such curve, though single readings can be large; an effect the other way counts as inactive or inconclusive. Potency means the concentration at half of the fitted maximal effect.

SMILES	SW480 rerep	KB-V1 cytotox	KB-3-1 cytotox	HT1080NT lethal	HT1080 IDH1KD tx	MCF10A rereplic
CC(NCc1ccc(F)cc1)C(=O)Nc1cc(S(=O)(=O)N2CCCCC2)ccc1Cl (stereo not given)	?	16.4µM*	?	0.0%	-14.0%	?
Cc1ccccc1N/C(SCc1ccc(Cl)cc1)=C(/C#N)C(=O)NCc1ccco1	?	11.6µM*	?	?	?	18.8%
COC(=O)C1=CN(c2ccc3c(c2)OCO3)C(N)=C(C#N)C1c1cccc(F)c1 (stereo not given)	/	3.66µM*	2.31µM*	3.66µM*	1.84µM*	/
Cc1[nH]c(C(=O)N/N=C/c2ccc(C(=O)O)cc2)c(C)c1C(=O)N/N=C/c1ccc(C(=O)O)cc1	-4.3%	i	i	0.5%	1.2%	-0.6%
Cc1nnc2sc(-c3ccc(-c4ccc(Cl)c(C(F)(F)F)c4)o3)nn12	-6.9%	14.6µM*	i	2.4%	3.3%	7.1%
Cc1ccc2cc(CCNC(=O)c3ccc(Br)o3)c(=O)[nH]c2c1	-2.4%	18.4µM*	?	0.1%	17.5%	2.7%
CC1(C)Cc2ccccc2C(Nn2cnnc2)=N1	0.5%	i	i	6.4%	2.4%	22.4%
C[C@H](CO)N1C[C@H](C)[C@H](CN(C)Cc2cccc(F)c2)Oc2ncc(Br)cc2C1=O	/	?	i	-4.7%	-11.3%	/
NC(=O)c1nsc(C(=O)N(c2ccc(Cl)cc2)C(C(=O)NCC2CCCO2)c2cccs2)c1N (stereo not given)	?	i	i	24.4%	4.1%	7.9%
CC1=CC(C)(C)n2c(O)c(N=N)c3cc(C)cc1c32	15.0%	?	i	0.0%	7.0%	?
COC(=O)c1cc(-c2ccc(C)cc2)c2c(=O)n(C)c(=O)n(C)c2n1	/	i	i	/	/	/
O=C(CO)N/N=C/c1c2ccccc2cc2ccccc12	2.7%	i	i	-0.1%	?	24.8%
Nc1ccc(C(=O)C(=O)c2ccc(N)cc2)cc1	-0.2%	i	i	-3.8%	-0.1%	-1.0%
COCCn1c(C)cc(O)c(C(c2ccccc2)N2CCN(c3ccccc3F)CC2)c1=O (stereo not given)	/	i	i	/	/	/
Cc1ccc2c(n1)sc1c(-c3ccccc3)c(C#N)c(N)nc12	7.31µM*	i	i	-24.8%	-20.7%	5.01µM*
NCC12CC3CC(C1)CC(c1ccc(Cl)cc1)(C3)C2	5.6%	?	i	23.1µM*	?	?
Cc1cc(S(=O)(=O)N2CCCc3ccccc32)ccc1-n1cnnn1	-5.7%	i	i	0.0%	-9.2%	12.3%
C=CCC(C#N)(c1ccc(OC)c(OC)c1)c1cnccn1 (stereo not given)	1.8%	?	i	2.4%	2.1%	-15.0%
O=C(O)c1cccc(Cn2c(Cl)c(/C=N/NC(=O)c3ccc(O)cc3)sc2=O)c1	3.1%	i	i	1.8%	-2.0%	1.0%
COc1ccc(C=CC(=O)c2ccc3cc(OC)c(OC)cc3c2)cc1OC	/	i	?	-23.6%	?	/
COc1ccc(/C=C/C(=O)c2cc(Cl)cc(Cl)c2O)c(OC)c1	-72.2%	i	i	19.4%	-0.2%	5.7%
Cc1ccc(-n2ncc(C(=O)NCc3ccc4c(c3)OCO4)c2C2CCN(C(=O)OC(C)(C)C)CC2)c(C)c1	/	i	i	/	/	/
COc1ccc(-c2nc3scc(CCNC(=O)c4cccc(Br)c4)n3n2)cc1	/	i	i	/	/	/
COc1ccc(N2C(=O)CC(Sc3nc4ccccc4s3)C2=O)cc1 (stereo not given)	16.6%	i	i	1.1%	7.1%	?
CC(=O)c1ccc(N2C(=O)C3C(C2=O)C(C(=O)c2ccc(Cl)cc2)N2CCCC32)cc1 (stereo not given)	?	?	?	16.4µM*	?	11.6µM*
SMILES	SW480 rerep	KB-V1 cytotox	KB-3-1 cytotox	HT1080NT lethal	HT1080 IDH1KD tx	MCF10A rereplic
CC1CCc2c(sc(NC(=O)/C=C/c3cccs3)c2C(=O)O)C1 (stereo not given)	0.9%	i	18.4µM*	1.9%	?	-5.6%
COc1ccc(-c2oc(=O)c3cc(OC)c(OC)cc3c2C#CCCCO)cc1	18.6%	i	i	-10.6%	-3.9%	?
CC(C)(C)CC(=O)Nc1cc(S(=O)(=O)N2CCCCCC2)ccc1Cl	?	18.4µM*	i	0.3%	-13.4%	?
COc1cc(/C=C2\SC(=O)NC2=O)ccc1Oc1ccc([N+](=O)[O-])cn1	4.7%	i	i	-25.5%	-23.6%	?
COc1ccccc1-c1cc(=O)c2c(O)ccc([N+](=O)[O-])c2o1	1.7%	4.61µM*	20.6µM*	5.3%	13.5%	-8.3%
O=C(CNc1ccccc1)N/N=C/c1c(O)ccc2ccccc12	?	i	16.4µM*	10.3µM*	11.6µM*	?
CCOc1ccccc1NC(=O)Cn1c(=O)n(-c2ccccc2)c(=O)c2c1c1cc(C)ccc1n2C	/	i	i	/	/	/
C=CCn1c(SCc2ccc(Cl)cc2)nc2cc(C(=O)N3CCC(C(N)=O)CC3)ccc2c1=O	-111.0%	25.9µM*	?	-5.3%	2.7%	-0.2%
CCc1n[nH]c(=S)n1/N=C/c1c(O)ccc2ccccc12	-3.4%	5.8µM*	?	10.1%	8.7%	8.8%
O=c1c2c3nc4ccccc4nc3n(/N=C/c3ccccn3)c2ncn1-c1ccccc1	23.1µM*	?	i	5.8µM*	?	3.26µM*
Cc1ccc(C)c(N(C(=O)Cc2cccs2)C(C(=O)NC2CCCC2)c2ccc(C)o2)c1 (stereo not given)	-0.4%	?	i	-2.2%	5.8%	6.7%
CN(C)CCNc1ncnc2c1sc1nc(N3CCCC3)c3c(c12)CC(C)(C)OC3	?	?	i	?	20.6µM*	?
CCc1cc2cc(C)cc(C)c2nc1SCC(=O)N1CCN(C(=O)c2ccco2)CC1	-1.2%	23.1µM*	?	-0.1%	-1.5%[9.24 µM]	?
Cc1ccc(-c2cn3cccnc3n2)cc1NC(=O)c1c(-c2ccccc2Cl)noc1C	?	4.61µM*	11.6µM*	-27.0%	-29.9%	?
O=C1Nc2ccccc2OC1CC(=O)N1CCOCC1 (stereo not given)	-4.1%	i	i	21.5%	4.7%	-5.7%
CCOC(=O)c1sc2nc(-c3ccccc3)ccc2c1N	?	i	i	26.0%	18.3%	?
COc1ccc2[nH]c(C)cc2c1	/	i	i	/	/	/
CCn1c(CN(C)c2ccccc2)nc2ccccc21	-6.4%	?	i	-12.9%	-20.6%	?
COCCNc1oc(/C=C/c2ccccc2OC)nc1S(=O)(=O)c1ccccc1	?	i	i	-10.0%	-8.7%	20.6µM*

Screening results (PubChem BioAssay)
